# Laboratory results reported in the supplement of paper PMC9433436.
# ± gives the standard deviation of the averaged measurements. Whole data set: some 4,100 sequences, median “relative kcat/Km (krel) vs genomic leader AAAGAU” near 1.7, cut for the highest 2% near 6.5. The list comes from a sample in which the highest values are over-represented; it also holds similar and randomly drawn sequences.
# Target: T1, E. coli RNase P holoenzyme (M1 P RNA + rnpA protein) (UniProt P0A7Y8)
# T1 sequence: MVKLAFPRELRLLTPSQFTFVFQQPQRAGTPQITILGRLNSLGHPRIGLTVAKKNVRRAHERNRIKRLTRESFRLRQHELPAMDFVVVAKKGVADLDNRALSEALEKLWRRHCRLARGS
# Assay: relative kcat/Km (krel) vs genomic leader AAAGAU (relative (reference leader = 1)); higher = faster RNase P cleavage
# Procedure: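 HTS-Kin: a pool of ptRNA-Met (21C construct) with all 4096 combinations of 5' leader nucleotides N(-6) to N(-1) was processed in vitro by E. coli RNase P (P RNA + rnpA/C5 protein) under multiple-turnover conditions at 37 C, pH 8, 17.5 mM MgCl2. Residual substrate was Illumina-sequenced at several fractions reacted, and relative kcat/Km (krel) was computed by internal competition kinetics, calibrated to the genomic leader (AAAGAU = 1). The listed hexamer is the varied N(-6)..N(-1) leader (DNA letters), and it sits between a fixed 5' stem-loop flank (GCAUGCACGAAAGUGCGUGCUAUGAA) and the mature tRNA-Met starting GGCUACGUAGCUCAGUUGG. Two technical replicates are averaged.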
# [1] = fraction of substrate reacted: ~9-10% (9.79% repeat 1, 9.1% repeat 2)
# [2] = fraction of substrate reacted: ~13-16% (15.68% repeat 1, 13.17% repeat 2)
# [3] = fraction of substrate reacted: ~26-29% (28.66% repeat 1, 26.4% repeat 2)
Sequence,relative kcat/Km [1],relative kcat/Km [2],relative kcat/Km [3]
CATTAA,3.66 ± 2.4,4.11 ± 0.12,5.92 ± 2
CTCACC,2.93 ± 0.11,4.4 ± 1.5,6.21 ± 2.6
GGCCAC,0.682 ± 0.091,1.39 ± 0.35,2.65 ± 0.59
ACCCGA,3.55 ± 0.39,4.06 ± 0.66,5.44 ± 1.5
CGTCAA,1.61 ± 0.25,3.42 ± 0.92,5.08 ± 1.4
CCGCCT,1.45 ± 0.15,,1.54 ± 0.38
CACAAT,3.85 ± 1.2,4.61 ± 0.51,6.78 ± 2.9
TTAGTG,,,0.934 ± 0.09
TAGTAT,3.26 ± 0.97,4.14 ± 0.84,6.5 ± 3.2
TTCATG,2 ± 2,2.08 ± 0.48,4.3 ± 1.5
ATTTAT,3.82 ± 1.8,4.84 ± 0.46,7.02 ± 3
ATACTT,1.93 ± 1.3,1.97 ± 0.58,2.62 ± 1.1
ACGCAT,1.58 ± 0.85,2.23 ± 0.052,3.39 ± 1.3
GTCACT,3.36 ± 0.97,3.29 ± 0.15,6.31 ± 2.5
TACATG,0.765 ± 0.67,1.44 ± 0.13,3.16 ± 1.2
CACTGC,3.89 ± 1.6,4.53 ± 1.3,6.06 ± 1.9
TGACTT,1.97 ± 0.23,2.77 ± 0.65,3.33 ± 1.3
CGTATA,2.37 ± 0.34,2.75 ± 0.17,3.94 ± 1.5
CTATCT,3.05 ± 0.67,3.54 ± 0.89,4.18 ± 1.4
GTCTTA,4.14 ± 1.1,5.78 ± 0.74,7.65 ± 2.9
CTCAGG,1.96 ± 1.2,1.21 ± 0.29,2.45 ± 0.18
CCAACC,,1.11 ± 0.49,1.3 ± 0.39
AGCTCA,2.57 ± 1.9,2.16 ± 0.53,3.13 ± 1.1
GCGGAG,,,0.583 ± 0.36
ATATAG,2.16 ± 1.9,1.77 ± 0.48,3.88 ± 1.4

Sequence,relative kcat/Km [1],relative kcat/Km [2],relative kcat/Km [3]
GTACGC,2 ± 0.098,2.7 ± 0.46,3.72 ± 1.3
ACATTT,2.32 ± 1.2,2.97 ± 0.19,4.45 ± 1.8
TCCCAT,4.48 ± 2.4,5.74 ± 1,8.73 ± 3.7
GCCTTC,3 ± 0.21,4.03 ± 2.2,5.81 ± 3.1
GACATC,3.66 ± 0.77,3.95 ± 1.1,5.9 ± 2.2
GCTCGG,0.809 ± 0.37,0.268 ± 0.21,0.748 ± 0.15
TCCTAA,5.1 ± 1.9,6.12 ± 0.94,9.11 ± 3.3
ATCGAC,3.59 ± 0.99,4.75 ± 0.93,6.92 ± 2
ACACCT,2.6 ± 1.3,1.66 ± 0.33,2.53 ± 1.6
AAATAT,1.72 ± 0.35,3.11 ± 0.79,4.74 ± 2.4
AGAAAC,3.18 ± 0.43,2.7 ± 0.75,3.84 ± 1.5
AGTTAC,3.18 ± 1.6,5.31 ± 0.22,7.26 ± 2.7
GCCAAG,0.818 ± 0.62,0.757 ± 0.36,2.63 ± 0.93
TTTGCC,1.81 ± 0.95,1.79 ± 0.37,2.42 ± 0.16
CTCATA,3.84 ± 2.5,4.93 ± 0.27,6.23 ± 2.5
CTCTAG,3.37 ± 2.2,3.41 ± 0.89,5.82 ± 2
CTCCGC,3.56 ± 0.068,4.98 ± 1.7,6.8 ± 2.7
CGTTGT,0.465 ± 0.32,,1.21 ± 0.9
TAAACA,1.85 ± 0.81,1.35 ± 0.24,1.75 ± 0.52
CGGACA,0.696 ± 0.1,0.739 ± 0.49,0.747 ± 0.23
ATAACT,1.28 ± 0.37,1.21 ± 0.2,1.79 ± 0.75
TCATAT,4.21 ± 1.4,5.49 ± 1,8.18 ± 3.4
GACAAG,2 ± 1.4,2.152 ± 0.02,4.06 ± 0.99
TCATCT,2.18 ± 1.2,2.78 ± 0.36,4.09 ± 1
CCTACA,2.23 ± 1.1,1.82 ± 0.36,1.9 ± 0.68

Sequence,relative kcat/Km [1],relative kcat/Km [2],relative kcat/Km [3]
ATCGAG,2.14 ± 2.1,1.29 ± 0.12,3.85 ± 0.66
TTCGTA,3.36 ± 1.3,4.26 ± 0.22,6.35 ± 2.4
GTCAAG,1.75 ± 0.96,2.63 ± 0.65,5.35 ± 2.1
GTGTCA,1.15 ± 0.97,0.779 ± 0.57,1.49 ± 0.16
TTCAGT,,2.35 ± 1.7,3.37 ± 2.9
CCCGAA,2.83 ± 1.5,4.35 ± 1.8,6.76 ± 2.5
ATCGAA,3.16 ± 0.35,5.71 ± 1.4,8.19 ± 3.6
TACCAC,3.48 ± 1.4,4.03 ± 1.6,6.63 ± 2.9
TACTAC,5.21 ± 2,6.73 ± 1.9,9.59 ± 4
TCCCAC,4.44 ± 1.1,5.53 ± 1.1,7.79 ± 3
TCCACT,2.76 ± 1.1,3.06 ± 0.4,4.72 ± 1.1
AGTAAT,2.83 ± 0.62,3.38 ± 0.27,5.07 ± 2.3
AAATCA,1.55 ± 0.36,1.42 ± 0.17,1.8 ± 0.46
TCCCAA,4.73 ± 3.1,4.63 ± 0.2,6.94 ± 2.3
TTTCTC,2.12 ± 0.99,2.29 ± 0.41,2.91 ± 0.93
GGCTCC,2.56 ± 0.54,1.96 ± 0.23,2.25 ± 0.7
TTATAC,4.34 ± 1.3,5.2 ± 0.6,7.47 ± 2.9
CCCTAG,3.11 ± 1.7,2.55 ± 0.57,4.45 ± 1.2
GCTTTC,2.29 ± 2.1,1.88 ± 0.58,2.09 ± 0.45
CGGAGG,0.395 ± 0.29,,
GCCCAC,3.04 ± 0.041,4.04 ± 1.6,5.93 ± 2.8
AAGGGA,,,1.11 ± 0.65
AGAACC,1.66 ± 1.1,1.82 ± 0.43,1.82 ± 0.17
CCATCT,2.12 ± 1.5,1.53 ± 1.1,2.64 ± 0.42
CCGTAC,3.58 ± 1,4.22 ± 0.54,5.69 ± 2.3

Sequence,relative kcat/Km [1],relative kcat/Km [2],relative kcat/Km [3]
CTCGAG,1.8 ± 0.06,1.72 ± 1.4,3.97 ± 1.3
TCCTGG,0.344 ± 0.27,0.715 ± 0.34,1.15 ± 1.1
TTCATA,4.76 ± 2.5,6.15 ± 0.55,8.54 ± 3.2
CTCGTC,2.68 ± 0.76,3.41 ± 0.98,5.19 ± 2
TTCTAC,5.32 ± 1.5,7.7 ± 1.3,10.6 ± 4.4
TTCACA,4.51 ± 1.9,5.55 ± 0.86,7.72 ± 3.1
GAAGAA,2.23 ± 0.43,2.71 ± 0.3,2.76 ± 0.48
ATCTTA,2.6 ± 0.64,3.89 ± 0.59,5.74 ± 2.1
GTCCTA,3.11 ± 1.4,3.47 ± 0.34,4.9 ± 1.2
TCGTAA,3.3 ± 0.9,3.79 ± 0.62,6.16 ± 2.7
TCCGAA,5.05 ± 1.9,6.23 ± 1.9,9.05 ± 3.9
CTCTGT,0.825 ± 0.31,1.81 ± 1.4,2.05 ± 1.6
GTCGAC,3.76 ± 0.29,5.92 ± 1.9,9.01 ± 3.7
ACTTAC,3.88 ± 2.3,4.09 ± 0.096,5.29 ± 1.6
CCACTT,1.71 ± 0.26,0.873 ± 0.61,1.91 ± 0.31
AATTTG,,,0.989 ± 0.62
TCCAGC,4.58 ± 2.5,4.83 ± 0.15,6.09 ± 2
GACTAC,4 ± 0.5,6.14 ± 3,8.43 ± 3.9
AACTCT,2.76 ± 1.1,3.3 ± 0.76,4.39 ± 1.2
TACCAT,3.78 ± 1.5,5.08 ± 1.6,7.73 ± 3.6
CTCAAC,3.75 ± 0.14,5.06 ± 1.2,7.63 ± 3.4
ATGTAC,3.03 ± 0.37,3.81 ± 0.94,5.39 ± 2.7
TATTAG,2.38 ± 2.3,2.95 ± 0.03,4.43 ± 1.4
TGATGT,,1.13 ± 1.1,1.37 ± 0.91
TAGGGA,0.803 ± 0.65,,

Sequence,relative kcat/Km [1],relative kcat/Km [2],relative kcat/Km [3]
GCCTAG,2.58 ± 1.6,1.57 ± 0.49,3.67 ± 1.2
TACTAT,4.15 ± 0.89,6.07 ± 1.3,9 ± 3.9
CTTCAG,,1.26 ± 0.073,2.21 ± 0.1
TGCCAT,2.8 ± 0.93,2.89 ± 0.61,4.45 ± 1.8
ACTGGC,,,1.69 ± 1.6
AACAGA,3.71 ± 2.3,4.083 ± 0.036,5.65 ± 2.1
GATTGA,2.31 ± 0.22,3.98 ± 1.1,4.96 ± 2.3
GTGACT,,0.972 ± 0.2,1.08 ± 0.28
CGCTAC,3.79 ± 0.67,4.78 ± 2.6,6.76 ± 2.8
TTTATT,2.77 ± 0.82,3.08 ± 0.42,4.5 ± 2.1
TGCCAC,2.55 ± 1.6,3.121 ± 0.026,4.36 ± 1.6
AGTTCA,2.22 ± 0.21,2.82 ± 0.86,4.24 ± 1.9
GCAATT,,0.851 ± 0.064,1.21 ± 0.26
GGCGAT,1.24 ± 0.38,1.52 ± 0.5,2.32 ± 0.83
TCCATA,4.06 ± 1.5,4.66 ± 0.32,6.71 ± 2.6
CCCAAT,2.73 ± 0.86,3.48 ± 0.28,5.27 ± 1.6
CCTCTG,,,1.47 ± 0.38
GCACGC,,,1.29 ± 1.2
ATCGCG,2.62 ± 1.1,1.7 ± 0.89,3.07 ± 0.91
ATCGAT,1.99 ± 0.67,3 ± 0.7,3.36 ± 1.2
TCCCGT,,,1.86 ± 0.041
TTGCCG,,,0.519 ± 0.071
TTCCTA,3.35 ± 1.2,4.53 ± 0.46,5.89 ± 2.4
CAGATT,1.72 ± 0.68,2 ± 0.1,2.79 ± 0.81
AACTGA,2.11 ± 1.8,1.88 ± 0.34,3.9 ± 0.84
